# Screening results (PubChem)
# Dicer inh = human Dicer pre-microRNA cleavage inhibition; Q9UPY3; cat-ELCCA pre-miR-21 Dicer processing, chemiluminescence; active compounds read high; z-score at 25 µM; actives 6% (n = 47,000); AID 1347074; in the data active = z-score above about 3, passing the limit was not always enough;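 note: plate controls were vehicle for no effect and no enzyme for full effect; higher signal means more uncleaved substrate so more Dicer inhibition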
# Active calls of the source: *. Only a selection was taken, and hits are over-represented in it overall.
SMILES,Dicer inh
COc1cccc(C=NCCCC2C=NNC2=O)c1O (configuration not stated),5.2*
COc1ccc2c(c1)C(C)=CC(C)(C)N2C(=O)CSc1nnc(C)s1,-1.9
NNC(=S)NCCc1ccc(Cl)cc1,4.5*
Cn1cc(Br)c(NC(=O)c2cc(C(F)(F)F)cc(C(F)(F)F)c2)n1,-0.35
COC(=O)c1ccc2cc(C(=O)O)ccc2c1,5.4*
CCOc1ccc(/C=N/NC(=S)Nc2ccc(S(=O)(=O)N3CCCCC3)cc2)cc1,7.3*
Cc1ccc(-c2n[nH]c(=S)o2)cc1,4.8*
Cc1cc2ncc(-c3ccnc(SCC(=O)c4ccc(Cl)cc4)n3)c(C)n2n1,-0.37
CC1CCCCN1C(=O)CSc1nc(-c2cccs2)cc(C(F)(F)F)n1 (configuration not stated),-0.47
O=C(c1cccs1)c1cn(CC(=O)N2CCOCC2)c2ccccc12,0.7
CCOc1ccccc1C(c1c(C)[nH][nH]c1=O)c1c(C)[nH][nH]c1=O,-6.8
C=CCSC(=Nc1ccccc1)C(C#N)c1nc2ccccc2[nH]1 (configuration not stated),1.3
O=C1OC(c2ccc(F)cc2)/C(=C(/O)c2ccccc2)C1=O (configuration not stated),1.3
CCCCC(C(=O)O)N1C(=O)C2C3c4ccccc4C(c4ccccc43)C2C1=O (configuration not stated),3.5*
CCOCCOC(=O)COc1ccc2c(=O)c(Oc3cc(C)ccc3C)coc2c1,3.4*
N#Cc1c(Cl)cccc1Oc1ccc(S(=O)(=O)Nc2ccccc2C(=O)NCC2CC2)cc1,0.88
C#CC(C)(C)NC(=O)c1ccc(-c2ccc(CC)cc2)cc1,1.7
CCOC(=O)C1=NOC2C(=O)N(c3ccc(OC)cc3)C(=O)C12 (configuration not stated),-0.1
CC(C)(C)NC(=O)[C@@H]1C[C@@H]2CCCC[C@@H]2CN1C(=O)COc1ccc(Cl)cc1Cl,-0.67
CCOC(=O)c1ccc(-n2sc3c(c2=S)-c2ccccc2NC3(C)C)cc1,0.62
CCCOc1ccc(C2c3c(oc4ccccc4c3=O)C(=O)N2c2ccc(C)cn2)cc1 (configuration not stated),2.5
CN(C)CCCNC(=O)c1cc2ccccc2[nH]1,0.92
CCOC(=O)C12CCC(C(=O)OCC)(CC1=O)C(=O)C2,-0.78
O=C1CSC(=Nc2ccc(Cl)cc2)N1Cc1ccco1,-0.33
COC(=O)c1ccc(Cl)cc1N(CCCC#N)S(=O)(=O)c1cccc(C(F)(F)F)c1,-0.42
SMILES,Dicer inh
COc1ccc(C2C(C#N)=C(C)NC3=C2C(=O)CC(c2ccc(Cl)cc2)C3)cc1 (configuration not stated),0.16
COc1ccc(-c2noc(-c3cccc(OC)c3OC)n2)cc1,4.1*
O=C(Nc1ccccc1F)NC1CCCc2ccccc21 (configuration not stated),4.6*
COc1ccc(C2C(C#N)=C3N=C(N)c4ccccc4N3C3=C2C(=O)CC(C)(C)C3)c(OC)c1 (configuration not stated),3
CCCc1c(NC(=O)Nc2ccc(F)cc2)cnn1-c1ccccc1,-1.5
CCOc1ccc2noc3c2c1C(=O)c1ccccc1-3,-0.35
CCCn1c(NCc2cc(C)ccc2O)nc2ccccc21,0.36
CC(C)(C)OC(=O)/C(C#N)=C/c1ccc([N+](=O)[O-])cc1,8.3
CCOC(=O)CSCc1c(C)c(C)c(C)c(C)c1C,-0.06
Cc1cc(C)c2c(N)c(C(=O)O)sc2n1,6.9
CSc1nc(-c2ccccc2)nc(Nc2ccc(C(F)(F)F)cc2)c1C#N,-0.46
N#CC1=C2N=C(N)c3ccccc3N2C2=C(C(=O)CCC2)C1c1cccnc1 (configuration not stated),1.3
CCOc1ccc(/C(O)=C2/C(=O)C(=O)N(CCCOC)C23C(=O)N(CC)c2ccccc23)cc1 (configuration not stated),-7.4
COc1ccccc1C1Nc2ccccc2-c2nnc(SC)nc2O1 (configuration not stated),-0.54
Nc1cc(=O)[nH]c(SCC(=O)Nc2ccc(Cl)cn2)n1,-0.36
CCSc1nnc2c(n1)OC(c1cccc(O)c1Cl)Nc1ccccc1-2 (configuration not stated),0.27
O=C(O)C1C2C=CC3(CN(Cc4ccccc4)C(=O)C13)O2 (configuration not stated),3.2*
C=CCOc1ccc(C2CC(=O)Oc3c2c(=O)n(C)c2ccccc32)cc1 (configuration not stated),2.6
Cn1c2c(c(=O)n(C)c1=O)C(c1cccc(F)c1)C1C(=O)c3ccccc3C1=N2 (configuration not stated),-0.17
COc1ccc(Cc2nnc(Nc3ccc(Cl)cc3Cl)o2)cc1OC,3.9*
CCOC(=O)c1c(C)n(-c2ccccc2)c2ccc(OC(C)=O)cc12,1.4
CCSc1nnc2c(n1)OC(C)=Nc1ccc(Br)cc1-2,3.4*
Nc1ccc(CCc2nc3ccc(N)cc3[nH]2)cc1,0
Cc1ccc(-c2nc(/N=C/N(C)C)sc2C)cc1Cl,-0.43
O=C(Oc1c(Br)cc(C(F)(F)F)cc1[N+](=O)[O-])c1ccccc1Cl,-0.27
SMILES,Dicer inh
CC(C)c1ccc(CNc2nc3ccccc3n2CCN2CCOCC2)cc1,4.8*
COC1=C(OC)C2(C=CC1=O)CC(C)(C)N=C2SC (configuration not stated),1.1
Cc1cc(C)c2c(N)c(C(=O)c3ccc(-c4ccccc4)cc3)sc2n1,-1.3
COc1ccccc1NC(=O)Nc1c(SC)nsc1SC,-0.75
COc1ccc(-c2csc3nc(-c4ccc(F)cc4)oc(=O)c23)cc1,0.76
Cc1ccc(C(=O)CC2(O)C(=O)Nc3ccc(C)cc32)c(C)c1 (configuration not stated),-0.09
O=c1nc(Nc2ccc(OC(F)(F)F)cc2)c2ccccc2o1,0.39
C=CCN1C(=O)C(O)(CC(=O)c2ccc(OC)cc2OC)c2ccccc21 (configuration not stated),-1.1
Cc1cc(C)cc(NC(=O)/C=C/C(=O)O)c1,7.1*
Cc1cc(C)c2c(=O)c(/C=C3/SC(=S)N(c4cccc(Cl)c4)C3=O)coc2c1,-1.8
COc1cc(C2Nc3ccccc3S(=O)(=O)N2Cc2ccccc2)cc(Br)c1OC (configuration not stated),0.03
O=C(Nc1cccc(NC(=O)N2CCOCC2)c1F)N1CCOCC1,-1.1
CC12CCC3c4ccc(Oc5ccc([N+](=O)[O-])cc5)cc4CCC3C1CCC2O (configuration not stated),0.52
Cn1c(=O)c2c(nc(NC3CCCCC3)n2CC(O)COc2ccccc2)n(C)c1=O (configuration not stated),-2.4
CCOC(=O)CCC(=O)c1c(C)oc2ccc(OC)cc12,3.1*
CCOc1cc(C2c3c(oc4ccc(C)cc4c3=O)C(=O)N2Cc2ccccc2)ccc1O (configuration not stated),-0.16
Cc1cc(C)nc(NS(=O)(=O)c2ccc(N=Cc3ccccc3O)cc2)n1,0.45
O=c1c2c(nc(NCCCO)n1-c1ccccc1)-c1ccccc1CC21CCCC1,0.32
CC1=C(C(=O)Nc2cccc(C)n2)C(c2cccc(Br)c2)C2=C(CC(C)(C)CC2=O)N1 (configuration not stated),4.8*
COc1cc(C2c3c(oc4ccccc4c3=O)C(=O)N2c2nccs2)ccc1OCc1ccccc1 (configuration not stated),-0.43
